These results are taken from the supplement of paper PMC6555819.

For one test, the system named is LXRa homodimer (NR concentration 270 nM). In words: PBM binding z-score (relative to random genomic background probes); higher = stronger binding; sequences stand for … in GC…GCGATTGACAGCGTAGAATGAAGG
The essentials:
(§1)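 Binding z-scores were set against random background probes. The data came from custom Agilent 4×180K protein-binding microarrays carrying double-stranded probes with 34-nt variable regions, incubated 1 h with ligand-free nuclear receptor dimers. Partner-specific antibodies detected binding, and scanned fluorescence was regression-normalized.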
Sequence CCTAGTGGGCCATTCAGAGGTCATTGATCATATG yielded a PBM binding z-score of 6.62.

TAGCCTAGGTCATGGTCCAGTATACCACGCGAAC gave a PBM binding z-score of 0.367.

CAAACTAGGTCAAAGGTCTAAGTCGAGCCAACCA: the PBM binding z-score was 0.54.

CCTACTGGGCCATCAGGTCATAGATATCAACGTT registered a PBM binding z-score of 0.812.

With TCTATTAGTTGGTTAGGGCAACCGAAACAGCGGA, the PBM binding z-score came to 0.522.

Regarding CGTCCAAGGTTAGCAGGTCAGTGAAAGCGACGTG, the PBM binding z-score is -0.0811.

GGTGCTAGGTCAGGTTGGTCAGCTAACGGGTACG: the PBM binding z-score worked out at 0.61.

In turn, TTACCAAGGTGGGCTGAGGTCGTTGATCCAACTC yielded a PBM binding z-score of -0.083.

Turning to CAAACTAGGTCAAAGGTCATAGTCGAGCCAACCA, the PBM binding z-score was 5.6.

In the case of GCTGTTAGTTGAAAGGGCAACCGAATGATTCTCG, the PBM binding z-score is -0.0723.

Consider CGAACTAGGTCAGCCAGGACAGTGAATACATTGA, for which the PBM binding z-score was 0.291.

Sequence CCTACTGGGCCATCAGGTCATGGATATCAACGTT had a PBM binding z-score of 0.743.

In the case of GGAACGAGGGCATTCGAGTTGATGGCATGGCGAT, the PBM binding z-score was -0.635.

In turn, TAGCCTTGGTCAGATCGGGCCAGTATACGCTATA gave a PBM binding z-score of -0.925.

In turn, AGAATGAGGTTAAGATCAGGGACACAGAATACAT gave a PBM binding z-score of 0.0815.

AGTCAAAGTTCACTAGGTGACGTAAGATTCAGCT displayed a PBM binding z-score of 3.15.

GCTGCTAGGTCAACTGATGGTCAGTTAAAGCTCG had a PBM binding z-score of 0.245.

In turn, GGCACGAGGGCATTCGAGTTGATAGCATGGCGAT came in with a PBM binding z-score of -0.515.

ACTCGGAGGACAAAGGTCAGAGCAACGCCAGTGA registered a PBM binding z-score of 1.56.

In the case of ACTCGGAGAACAAAGGTCAGAGCTACGCCAGTGA, the PBM binding z-score was found to be 1.8.

In turn, TAGCCTAGGTCATGGGCCCGTATACCACGCGAAC displayed a PBM binding z-score of 0.466.

The sequence ATATGTAGATTAAGGGTCATTCAGGTTGGTTCGC displayed a PBM binding z-score of 3.27.

The sequence CGTCAAAGTTCAACCAAGGTAACGTAAAGCACGC had a PBM binding z-score of 4.15.

The sequence GATACAGGGTCAGTTAGAGGCCAGAGTATGGAAA came in with a PBM binding z-score of 0.247.

On to ACATGTAGGTTAGCTGGGGTCATTCAGACTAGGC, for which the PBM binding z-score was found to be 2.93.

TCTATTAGTTGATTAGGGCAAACGAAACAGCGGA: the PBM binding z-score amounted to 0.307.

In turn, AGTCAAAGTTCAGGACGAGGTAACCTAAAGCACG yielded a PBM binding z-score of 1.24.

CGTCCAAGGTCAGGGAGGTCAGTGAATGCCGAGT returned a PBM binding z-score of 2.42.

GCGACTGGGGCATCAGCAGGTTAACATAACTTAA showed a PBM binding z-score of -0.456.

On to CCTACTGGGCCAAGGTCATTGATCAGTCAAAGCA, for which the PBM binding z-score is 1.06.

As to TAGCCTAGGTCATGCGGGCCAGTCTAGTGTCGGC, the PBM binding z-score is -0.0115.

Sequence ATCGAAAGGTCGAAGGTGAGTTTACCCACCCGAA returned a PBM binding z-score of 0.479.

For the sequence GCAGACAGGTGAAACGTAGGTAACTCAGGGTGGC, the PBM binding z-score is -0.589.

Consider TCATACAGGTGAAGGTAACTCAGGTACGCAGTCG, for which the PBM binding z-score stood at 0.186.

Regarding TAGCCTAGGTCATTCAGGGGCCAATATAGAAAGC, the PBM binding z-score came to 1.12.

Turning to CCTCACGGGTCAAGGTTATAGCACGGGTGGTACG, the PBM binding z-score came to 0.0967.

For TCGAGTGGGTTAGTCGGGGCATTCAGCCAACATA, the PBM binding z-score came out at 0.0739.

In the case of CAAACTAGGCCAAAGGTCAAAGTCGAGCCAACCA, the PBM binding z-score stood at 4.2.

The sequence CAAACTAGGGCACCGGAAGGTCAAAGTCCGCATG registered a PBM binding z-score of 2.88.

As for CTCGAAATGTCGGTTGAGGTGAGTATACGGATAA, the PBM binding z-score was -0.308.

The next test relates to LXRb:RXRa (NR concentration 270 nM, RXRa partner concentration 90 nM). Described as above. The method in brief: as §1
In turn, CCTAGTGGGCCATTCAGAGGTCATTGATCATATG registered a PBM binding z-score of 3.77.

Consider TAGCCTAGGTCATGGTCCAGTATACCACGCGAAC, for which the PBM binding z-score was determined as 2.57.

With CAAACTAGGTCAAAGGTCTAAGTCGAGCCAACCA, the PBM binding z-score came to 3.21.

As for CCTACTGGGCCATCAGGTCATAGATATCAACGTT, the PBM binding z-score was 1.18.

With TCTATTAGTTGGTTAGGGCAACCGAAACAGCGGA, the PBM binding z-score stood at 0.534.

Sequence CGTCCAAGGTTAGCAGGTCAGTGAAAGCGACGTG came in with a PBM binding z-score of 0.92.

In the case of GGTGCTAGGTCAGGTTGGTCAGCTAACGGGTACG, the PBM binding z-score came to 1.09.

Turning to TTACCAAGGTGGGCTGAGGTCGTTGATCCAACTC, the PBM binding z-score was 0.938.

CAAACTAGGTCAAAGGTCATAGTCGAGCCAACCA displayed a PBM binding z-score of 6.78.

On to GCTGTTAGTTGAAAGGGCAACCGAATGATTCTCG, for which the PBM binding z-score was determined as 0.717.

Turning to CGAACTAGGTCAGCCAGGACAGTGAATACATTGA, the PBM binding z-score amounted to 0.649.

The sequence CCTACTGGGCCATCAGGTCATGGATATCAACGTT displayed a PBM binding z-score of 1.49.

Sequence GGAACGAGGGCATTCGAGTTGATGGCATGGCGAT yielded a PBM binding z-score of -0.299.

TAGCCTTGGTCAGATCGGGCCAGTATACGCTATA: the PBM binding z-score is -0.995.

With AGAATGAGGTTAAGATCAGGGACACAGAATACAT, the PBM binding z-score worked out at 1.81.

AGTCAAAGTTCACTAGGTGACGTAAGATTCAGCT showed a PBM binding z-score of 3.09.

GCTGCTAGGTCAACTGATGGTCAGTTAAAGCTCG came in with a PBM binding z-score of 2.35.

For GGCACGAGGGCATTCGAGTTGATAGCATGGCGAT, the PBM binding z-score was found to be 0.139.

On to ACTCGGAGGACAAAGGTCAGAGCAACGCCAGTGA, for which the PBM binding z-score was found to be 3.47.

ACTCGGAGAACAAAGGTCAGAGCTACGCCAGTGA came in with a PBM binding z-score of 3.29.

TAGCCTAGGTCATGGGCCCGTATACCACGCGAAC registered a PBM binding z-score of 2.77.

Take ATATGTAGATTAAGGGTCATTCAGGTTGGTTCGC: the PBM binding z-score was found to be 3.96.

Take CGTCAAAGTTCAACCAAGGTAACGTAAAGCACGC: the PBM binding z-score is 4.07.

The sequence GATACAGGGTCAGTTAGAGGCCAGAGTATGGAAA yielded a PBM binding z-score of 2.39.

As to ACATGTAGGTTAGCTGGGGTCATTCAGACTAGGC, the PBM binding z-score was found to be 4.9.

TCTATTAGTTGATTAGGGCAAACGAAACAGCGGA displayed a PBM binding z-score of 0.724.

AGTCAAAGTTCAGGACGAGGTAACCTAAAGCACG displayed a PBM binding z-score of 1.96.

Sequence CGTCCAAGGTCAGGGAGGTCAGTGAATGCCGAGT displayed a PBM binding z-score of 4.43.

Take GCGACTGGGGCATCAGCAGGTTAACATAACTTAA: the PBM binding z-score is 1.01.

CCTACTGGGCCAAGGTCATTGATCAGTCAAAGCA yielded a PBM binding z-score of 2.74.

TAGCCTAGGTCATGCGGGCCAGTCTAGTGTCGGC: the PBM binding z-score turned out to be 1.36.

For ATCGAAAGGTCGAAGGTGAGTTTACCCACCCGAA, the PBM binding z-score stood at 2.89.

In turn, GCAGACAGGTGAAACGTAGGTAACTCAGGGTGGC gave a PBM binding z-score of -0.409.

For the sequence TCATACAGGTGAAGGTAACTCAGGTACGCAGTCG, the PBM binding z-score amounted to 1.18.

Sequence TAGCCTAGGTCATTCAGGGGCCAATATAGAAAGC gave a PBM binding z-score of 3.78.

For the sequence CCTCACGGGTCAAGGTTATAGCACGGGTGGTACG, the PBM binding z-score was 2.74.

TCGAGTGGGTTAGTCGGGGCATTCAGCCAACATA had a PBM binding z-score of 0.985.

Sequence CAAACTAGGCCAAAGGTCAAAGTCGAGCCAACCA registered a PBM binding z-score of 5.75.

For CAAACTAGGGCACCGGAAGGTCAAAGTCCGCATG, the PBM binding z-score was 3.1.

Sequence CTCGAAATGTCGGTTGAGGTGAGTATACGGATAA came in with a PBM binding z-score of -0.214.
